Here are results for 61 compounds from PubChem BioAssay AID1220 (Sanford-Burnham Center for Chemical Genomics, 2008).

Hit rate of the full screen: of about 190,000 compounds, about 1,300 (0.68%) were called active. The entries come from a sample that favours actives as a whole. Values without a mark were called inactive. Rule as the data show it: active = inhibition above about 50%; inactive = the rest.

In this assay the target is Mannose-6-phosphate isomerase (Homo sapiens) (UniProt P34949). The assay can be described thus: MPI inhibition at elevated mannose 6-phosphate – biochemical, fluorescence intensity, high mannose 6-phosphate, primary screen (AID 1220). Particulars: recombinant PMI enzyme, coupled fluorescence intensity; at 20 µM; active compounds read high.
Sequence of Mannose-6-phosphate isomerase (Homo sapiens) (P34949 whole entry, looked up): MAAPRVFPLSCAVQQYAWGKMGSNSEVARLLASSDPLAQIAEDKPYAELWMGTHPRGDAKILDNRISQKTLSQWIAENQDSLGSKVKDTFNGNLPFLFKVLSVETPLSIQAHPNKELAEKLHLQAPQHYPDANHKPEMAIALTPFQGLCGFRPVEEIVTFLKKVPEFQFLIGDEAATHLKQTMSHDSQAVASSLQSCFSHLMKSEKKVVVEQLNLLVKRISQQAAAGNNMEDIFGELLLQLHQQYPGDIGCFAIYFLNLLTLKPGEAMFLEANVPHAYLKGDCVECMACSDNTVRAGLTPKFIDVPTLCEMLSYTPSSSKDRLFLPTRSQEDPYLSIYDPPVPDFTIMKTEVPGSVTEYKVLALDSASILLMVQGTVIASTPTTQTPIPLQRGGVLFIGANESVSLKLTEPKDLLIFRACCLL
Take `COC(=O)c1nc2cc3c(cc2c(C)c1C(=O)OC)OCO3`: the inhibition is -5.6%.

As to `CCOC(=O)c1cc2c(ccn2C)n1Cc1ccc(C#N)cc1`, the inhibition is 35.1%.

In the case of `OCCCc1cn(-c2ccccc2)c2ccccc12`, the inhibition is -13.6%.

As to `Clc1cccc(CN2COc3c(cc(Cl)c4cccnc34)C2)c1`, the inhibition is 51.8% (active).

As for `Cc1cc(C)n(/N=C\c2c(O)ccc3ccccc23)c(=O)c1C(N)=O`, the inhibition was 22.5%.

For `CSc1cccc(NC(=O)C2CCN(S(C)(=O)=O)CC2)c1`, the inhibition is 5.6%.

For the compound `N#C/C(=C1/CCCCCN1)c1nnc2n1CCCCC2`, the inhibition was -3.4%.

For the compound `CNC(=O)c1ccc(-c2sc3nc(N4CCOCC4)c4c(c3c2N)CCCC4)o1`, the inhibition was 55.4% (active).

On to `Cc1onc(-c2c(F)cccc2Cl)c1C(=O)OCC(=O)Nc1c(C)n(C)n(-c2ccccc2)c1=O`, for which the inhibition was -18.7%.

For `CN1CCc2cc3c(c4c2[C@H]1[C@H](O)c1ccccc1-4)OCO3`, the inhibition is 16.9%.

Regarding `O=C1/C(=C/c2ccco2)CCc2ccccc21`, the inhibition was 56.9% (active).

Turning to `Cc1cc(C)n(-c2cc(C(=O)O)cc(C(=O)O)c2)n1`, the inhibition is -12.4%.

With `CO/N=C/CC(=O)c1cnc(-c2ccccc2)s1`, the inhibition is 57.6% (active).

As for `COc1ccc(C(=O)O/N=C(/C)c2cccs2)cc1`, the inhibition is -4.4%.

For the compound `COC(=O)c1ccccc1NC(=O)CNc1cc(Cl)ccc1N1CCOCC1`, the inhibition was 9.8%.

For the compound `O=C(COC(=O)c1cc2c(s1)CCCC2)Nc1ccc(Cl)cn1`, the inhibition was 4.6%.

`CCOc1ccc(NC(=O)CN2CCN(CC(=O)Nc3ccc4c(c3)OCCO4)CC2)cc1`: the inhibition is -12.8%.

As to `COc1ccc(C(=O)N/N=C/c2c(CO)cnc(C)c2O)cc1`, the inhibition is -36.3%.

As for `c1ccc(COc2cccc(CNn3cnnc3)c2)cc1`, the inhibition is 0.5%.

As to `O=C(CN1C(=O)c2ccccc2C1=O)N1CCOCC1`, the inhibition is 7.3%.

As to `COc1ccccc1CN1CCCCC1C(=O)O` (stereo unspecified), the inhibition is -6.1%.

As to `N#CC1(C#N)CC(C=O)=C(N)C1(C#N)CC(=O)c1ccc(F)cc1` (stereo unspecified), the inhibition was 52.8% (active).

Regarding `CC(=O)OCCN(C)c1cc(SC(C)C)c2nonc2c1[N+](=O)[O-]`, the inhibition was 24.4%.

As to `Cc1cccc(C)c1NS(=O)(=O)c1ccc2c(c1)C(=O)c1ccccc1C2=O`, the inhibition is 21%.

In the case of `COCCNC(=O)c1c(N)n(-c2cccc(C)c2)c2nc3ccccc3nc12`, the inhibition was 25.9%.

On to `Nc1ccc2oc(C3CCCCC3)nc2c1`, for which the inhibition was 64% (active).

Regarding `COCCN1CCCC(CNCc2cn(C)nc2-c2ccc(Oc3ccccc3)cc2)C1` (stereo unspecified), the inhibition was 10.6%.

`COc1cc(NC(=S)NCCC(c2ccccc2)c2ccccc2)c(OC)cc1Cl`: the inhibition was 17.2%.

For the compound `COc1ccc(NS(=O)(=O)c2cc(NC(=O)Cn3cnc4c3c(=O)n(C)c(=O)n4C)ccc2C)cc1`, the inhibition was 8.9%.

As for `CCC(=O)NC(c1ccc(C)cc1)c1cc([N+](=O)[O-])c2cccnc2c1O` (stereo unspecified), the inhibition is 54.5% (active).

Consider `O=[N+]([O-])c1cccnc1N1CCOCC1`, for which the inhibition was 7.1%.

On to `COc1cc(OC)c(C2C(C#N)=C(N)Oc3cc(C)n(CCCN4CCOCC4)c(=O)c32)cc1OC` (stereo unspecified), for which the inhibition was 61.6% (active).

As to `COc1ccc(OC)c(-c2csc(NC(=O)c3ccc(OCC4CCCO4)cc3)n2)c1` (stereo unspecified), the inhibition is 104% (active).

For `O=C1c2ccccc2C(=O)c2c1cccc2N1CCCC1`, the inhibition is 19.4%.

As to `CCOc1cc(NC(=S)Nc2cccc(OC)c2)c(OCC)cc1NC(=O)C(C)C`, the inhibition is 45.4%.

As to `CCOC(=O)C1CCCN(C(=S)NC2CCCCC2)C1` (stereo unspecified), the inhibition is 2.4%.

Regarding `CCOCCCNC(=S)Nc1cc(OCC)c(NC(=O)c2ccco2)cc1OCC`, the inhibition is 44.5%.

With `CCOc1cc(CNc2ccc(S(N)(=O)=O)cc2)cc(Cl)c1OC`, the inhibition was 2.7%.

As for `COc1cccc(CNC(=O)CC(NC(C)=O)c2ccccc2)c1` (stereo unspecified), the inhibition was 1%.

On to `CCOc1c(Cl)cc(CNc2ccc(S(N)(=O)=O)cc2)cc1OC`, for which the inhibition was -2%.

On to `COc1cc(-c2nnc(SCC(=O)OC3CCCCC3)o2)cc(OC)c1OC`, for which the inhibition was 5.5%.

Turning to `COCCn1c(C)cc(C(=O)COc2nc3ccccc3nc2C)c1C`, the inhibition was 8.5%.

As to `Cn1c(SCC(=O)N/N=C/C=C/c2ccco2)nc2ccccc21`, the inhibition was 45.7%.

Turning to `CCn1c(Cc2cccs2)nnc1SCC(=O)NC(C)(C)C`, the inhibition was -5.7%.

For `O=c1[nH]cnc2ccsc12`, the inhibition is -6%.

`O=Cc1cc2ccccc2nc1SCCCF`: the inhibition is 4.2%.

Consider `CCN1C(=O)c2cccc3c(S(=O)(=O)NCc4ccco4)ccc1c23`, for which the inhibition is 63% (active).

Turning to `O=C(c1ccc(C(=O)N2CCOCC2)s1)N1CCOCC1`, the inhibition was -3.8%.

With `COc1cc(OC)c2c(c1)C(=O)OC2`, the inhibition is -32.4%.

As for `COc1ccc(/C=N/NC(=O)c2nn(-c3ccc(Cl)cc3)c(=O)c3c(N)scc23)cc1`, the inhibition is 41.9%.

As to `CCOC(=O)Cc1csc(NC(=O)c2csc3c2CCCC3)n1`, the inhibition was 2%.

For the compound `O=C(Oc1cccc2cccnc12)c1ccc(N2C(=O)C3C4CCC(C4)C3C2=O)cc1` (stereo unspecified), the inhibition is 50.5% (active).

`CC(=O)c1cnc(Nc2ccc(C)cc2)s1`: the inhibition is 1.9%.

On to `CCOc1ccc2noc3c2c1C(=O)c1ccccc1-3`, for which the inhibition is 19%.

Consider `CSc1nc(Cl)cc(Nc2ccccc2N)n1`, for which the inhibition is -3%.

On to `COc1ccc(C(=O)N2CCCC2)cc1S(=O)(=O)N1CCC(C)CC1`, for which the inhibition was 5.6%.

In the case of `O=C(Nc1cccc2ncccc12)c1ccc(-c2ccc(Br)cc2)o1`, the inhibition is 40.4%.

Turning to `CC(C)c1ccc(-n2nc3ccc(N)cc3n2)cc1`, the inhibition is 55.8% (active).

For the compound `O=C(CSc1cccc2cccc(Cl)c12)NC1=NCCS1`, the inhibition is 51.9% (active).

Take `Cc1ccc(NC(=O)c2cc3c(s2)CCC3)cc1S(=O)(=O)N1CCOCC1`: the inhibition was 8.8%.

Turning to `COc1nsnc1N1CCOCC1`, the inhibition is -11.2%.
